According to PubChem BioAssay (NCATS):
A number with no mark means an inactive call. Calls follow the shape of the dose curve; as a rule, active = well fitted curve in the direction sought with a large enough effect; inactive = no such curve, though single readings can be large or run the other way.

Each molecule was assayed against Alpha-galactosidase A (Homo sapiens) (UniProt P06280) (assay: Counterscreen for Glucocerebrosidase Inhibitors: qHTS Assay for Human alpha-Galactosidase at pH 4.5 (AID 992; also: 0% is about no effect)). Conditions: purified enzyme, fluorogenic substrate; series mostly up to 76.9 µM; activity change, negative = inhibition: at the top concentration.
Text: NIH Chemical Genomics Center [NCGC]
NIH Molecular Libraries Screening Centers Network [MLSCN]
PI Name: Zheng, Wei [NIH]
Alpha-galactosidase is a homodimeric glycoprotein that hydrolyzes the terminal alpha-galactosyl moieties from glycolipids and glycoproteins. Deficiency of this enzyme results in Fabry Disease with progressive accumulation of globotriaosylceramide and other glycosphingolipids in vascular endothelial cells that causes renal failure, myocardial infarction and stroke, and premature death in patients. It has reported that the improper folding and trafficking of alpha-galactosidase resulted from the genetic mutations may account for a significant numbers of Fabry patients. […] We optimized this alpha-galactosidase assay in 1536-well plate format for identifying the novel small molecule inhibitors with the structures other than the sugar analogs in order to develop the new pharmacological chaperones.
NCGC Assay Protocol Summary:
This is a fluorogenic enzyme assay with 4-Methylumbelliferyl alpha-D-galactopyranoside as the substrate and human […] as the enzyme preparation. Upon the hydrolysis of this fluorogenic substrate, the resulting product, […]. 4-Methyllumbelliferone, can be excited at 365 nm and emits at 440 nm which can be detected by a standard fluorescence plate reader. Data were normalized to the controls for basal activity (without enzyme) and 100% activity (with enzyme). In the AC50 values were determined from concentration-response data modeled with the standard Hill equation.
Assay buffer: 50 mM citric acid, 0.005% Tween-20, pH 4.5. (pH 4.5 is an optimal condition for this enzyme assay)
1536-well assay protocol for the human alpha-galactosidase:
(1) Add 2 ul/well of enzyme (2 nM final)
(2) Add 23 nL compounds in DMSO solution. The final titration was 0.7 nM to 77 uM.
(3) Add 1 ul of substrate (80 uM final)
(4) Incubate at room temperature for 20 min.
(5) Add 2 ul stop solution (1M NaOH and 1M Glycine mixture, pH 10)
(6) Detect the assay plate in a ViewLux plate reader (PerkinElmer) with Ex=365 nm and Em=440nm.
Keywords: Alpha-galactosidase, Fabry Disease, pharmacological chaperone, chaperone therapy, high throughput screening, alpha-galactosidase inhibitor, MLSMR, MLSCN, NIH Roadmap, qHTS and NCGC

Chain of Alpha-galactosidase A (Homo sapiens) (P06280 whole entry, looked up): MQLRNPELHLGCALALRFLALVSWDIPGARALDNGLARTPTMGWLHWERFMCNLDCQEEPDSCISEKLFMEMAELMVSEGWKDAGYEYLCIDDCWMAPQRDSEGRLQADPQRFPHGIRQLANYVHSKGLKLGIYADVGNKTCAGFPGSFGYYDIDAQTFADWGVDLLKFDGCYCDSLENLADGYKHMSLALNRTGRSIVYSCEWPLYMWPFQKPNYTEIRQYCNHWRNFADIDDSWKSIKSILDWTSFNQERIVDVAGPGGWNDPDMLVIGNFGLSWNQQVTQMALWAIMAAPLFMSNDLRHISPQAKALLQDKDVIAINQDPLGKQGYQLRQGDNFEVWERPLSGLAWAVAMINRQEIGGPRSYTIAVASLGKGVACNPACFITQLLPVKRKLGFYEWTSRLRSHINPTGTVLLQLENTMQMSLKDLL

| Structure (SMILES) | activity change, negative = inhibition [%] |
| --- | --- |
| O=C(CCCN1CCC(O)(c2cccc(C(F)(F)F)c2)CC1)c1ccc(F)cc1 | -5.75 |
| c1cc(CN2CCCCC2)cc(OCCCNc2nc3ccccc3s2)c1 | -10.3 |
| CCCC(C(=O)OCCN(CC)CC)(c1ccccc1)c1ccccc1 | -6.32 |
| CSc1ccc(C(=O)c2[nH]c(=O)[nH]c2C)cc1 | -9.36 |
| CN(C)CCCN1c2ccccc2Sc2ccc(C(F)(F)F)cc21 | -0.314 |
| CC1=NS(=O)(=O)c2cc(Cl)ccc2N1 | -1.44 |
| CCc1cccc(N(C)C(N)=Nc2cccc3ccccc23)c1 | -7.33 |
| COC(=O)[C@@H](N)Cc1ccc(O)c(O)c1 | -0.85 |
| COc1ccc(CN(CCN(C)C)c2ccccn2)cc1 | -4.23 |
| O=c1[nH]c(=O)n([C@H]2C[C@H](O)[C@@H](CO)O2)cc1Br | 0.0856 |
| CN(C)CCCN1c2ccccc2Sc2ccccc21 | -4.47 |
| C(=C\c1ccccc1)/CN1CCN(C(c2ccccc2)c2ccccc2)CC1 | -2.82 |
| C[C@]12CCC(=O)C=C1CC[C@@H]1[C@@H]2CC[C@@]2(C)[C@H]1CC[C@]2(O)C(=O)CO | 2.41 |
| Cc1nc2sccn2c(=O)c1CCN1CCC(=C(c2ccc(F)cc2)c2ccc(F)cc2)CC1 | -9.62 |
| CCN(CC)CCNC(=O)c1cc(S(C)(=O)=O)ccc1OC | -0.33 |
| CNCCCN1c2ccccc2CCc2ccccc21 | -1.63 |
| NCCCNCCSP(=O)(O)O | -1.47 |
| CCNC(=O)N1CCN(CCCC(c2ccc(F)cc2)c2ccc(F)cc2)CC1 | -3.18 |
| COC(=O)[C@H]1[C@H]2C[C@@H]3c4[nH]c5cc(OC)ccc5c4CCN3C[C@H]2C[C@@H](OC(=O)c2cc(OC)c(OC)c(OC)c2)[C@@H]1OC | -16.3 |
| CN(C(=O)CCCOc1ccc2[nH]c(=O)ccc2c1)C1CCCCC1 | 2.38 |

| Structure (SMILES) | activity change, negative = inhibition [%] |
| --- | --- |
| CC(=O)Nc1nnc(S(N)(=O)=O)s1 | -0.702 |
| Nc1ncn([C@@H]2O[C@H](CO)[C@@H](O)[C@H]2O)c(=O)n1 | -0.982 |
| CN=C(NC#N)NCCSCc1nc[nH]c1C | 0.0515 |
| Cc1nc2ccccn2c(=O)c1CCN1CCC(C(=O)c2ccc(F)cc2)CC1 | 1.54 |
| C[N+](C)(C)CCCCCCCCCC[N+](C)(C)C | -3.94 |
| CCN(CC)CCOCCOC(=O)C1(c2ccccc2)CCCC1 | -2.78 |
| CN/C(=C\[N+](=O)[O-])NCCSCc1ccc(CN(C)C)o1 | -0.504 |
| CN(C)C(=O)Oc1cccc([N+](C)(C)C)c1 | 0.564 |
| O=C(O)CP(=O)(O)O | -0.43 |
| CC1=C(C)C(=O)C(CCCCC#CCCCC#CCO)=C(C)C1=O | -0.488 |
| Nc1nc(N)c2nc(-c3ccccc3)c(N)nc2n1 | 435 |
| CC(C)NNC(=O)c1ccncc1 | -1.85 |
| CN1CCN(C2=Nc3ccccc3Oc3ccc(Cl)cc32)CC1 | -1.49 |
| COc1cc(C(=O)OCCCN2CCCN(CCCOC(=O)c3cc(OC)c(OC)c(OC)c3)CC2)cc(OC)c1OC | -3.88 |
| O=C1CC2(CCCC2)CC(=O)N1CCCCN1CCN(c2ncccn2)CC1 | -0.44 |
| CCO/C([O-])=N/c1c[n+](N2CCOCC2)no1 | -1.57 |
| COc1cc(Cc2cnc(N)nc2N)cc(OC)c1OC | 1.37 |
| CCOC(=O)c1cnc2c(cnn2CC)c1NN=C(C)C | -1.99 |
| O=C(O)CN(CCN(CC(=O)O)CC(=O)O)CCN(CC(=O)O)CC(=O)O | -1.52 |
| CCn1cc(C(=O)O)c(=O)c2cc3c(cc21)OCO3 | -0.45 |
